Experiment [1] in a line: CCTE_Shafer_MEA_dev_spike_duration_mean: CCTE's Neural Network Formation Assay for Mean Spike Duration, Shafer Lab (AID 2284051).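 Further: mean network spike duration pooled as area under curve over DIV 5 to 12 recordings.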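 On AC50: potency for a decrease in mean network spike duration versus DMSO.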 The gist of the method: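 Rat cortical primary cultures, 48-well MEA (16 electrodes/well); compound from plating, renewed DIV 5, 9. Network spike duration (AxIS adaptive detector) recorded DIV 5/7/9/12, combined as trapezoidal AUC; loss direction vs DMSO.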

A short description of experiment [2]: CCTE_Shafer_MEA_dev_network_spike_duration_std: CCTE's Neural Network Formation Assay for Standard Deviation of Network Spike Duration, Shafer Lab (AID 2284052).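 Further: area under curve of spike duration SD across recording days 5 to 12; hits are decreases in network spike duration SD versus DMSO vehicle.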 The essentials: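 Rat cortical cultures, 1.5 x 10^5 cells/well, exposed continuously from plating to DIV 12 with media/compound renewal at DIV 5, 9. Spontaneous activity recorded DIV 5/7/9/12, AxIS adaptive spike detector; AUC across days; negative direction vs DMSO.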

Experiment [3] in a line: CCTE_Shafer_MEA_dev_per_network_spike_spike_number_mean: CCTE's Neural Network Formation Assay for Mean Number of Spikes in a Network Spike, Shafer Lab (AID 2284053).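 On AC50: fitted as decrease in spikes per network spike relative to DMSO.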 The essentials: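 Rat cortical primary cultures on 48-well MEA; compound from day 0, re-dosed with full media change DIV 5, 9. Recorded DIV 5, 7, 9, 12; spikes in 0.05 s window at network-spike peak ÷ total network spikes; AUC; loss vs DMSO.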

Experiment [4] can be described thus: CCTE_Shafer_MEA_dev_per_network_spike_spike_percent: CCTE's Neural Network Formation Assay for Percent of Spikes in a Network Spike, Shafer Lab (AID 2284054). The gist of the method: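 Read-out: percent of spikes falling in a 0.05 s window at network-spike peak, from spontaneous MEA recordings on days 5, 7, 9 and 12; trapezoidal AUC; loss of signal versus DMSO. Rat cortical cultures, compound present throughout.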

Experiment [5] can be described thus: CCTE_Shafer_MEA_dev_LDH: CCTE's Lactate Dehydrogenase Assay for Cytotoxicity in the Neural Network Formation Assay, Shafer Lab (AID 2284068; active means hit-call score of the fitted dose curve at least 0.9, where 1 is the maximum;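 further: exposure for twelve days from plating with re-dosing on DIV 5 and 9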). The gist of the method:
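Rat cortical primary neurons, MEA culture; dosing day 0–12, full medium plus compound exchange DIV 5, 9. Read-out: LDH enzyme activity, spectrophotometric. DMSO = negative control/baseline; signal loss → cytotoxicity.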

Experiment [6] can be described thus: CCTE_Shafer_MEA_dev_AB: CCTE's Alamar Blue Assay for Cytotoxicity in the Neural Network Formation Assay, Shafer Lab (AID 2284083; active means hit-call score of the fitted dose curve at least 0.9, where 1 is the maximum;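 further: resazurin reduction fluorescence as viability of cultured neurons; twelve days of exposure from plating with re-dosing on DIV 5 and 9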). The essentials:
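Rat cortical primary cultures, 1.5 x 10^5 cells/well on MEA; continuous compound exposure over 12 days of network development, re-dosed with full medium change DIV 5 and 9. Alamar Blue fluorescence; loss of signal = cytotoxicity vs DMSO baseline.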

Experiment [7] can be described thus: CCTE_Shafer_MEA_dev_mutual_information_norm: CCTE's Neural Network Formation Assay for Mutual Information Normalization, Shafer Lab (AID 2284091).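 On AC50: mutual information between electrodes summarised as area under curve across four recording days; potency is for a decrease in mutual information relative to DMSO.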 The essentials: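 Neurons from rat cortex were seeded at 1.5 x 10^5 cells/well onto PEI-coated MEAs in a laminin drop, then exposed to compound from day 0 for twelve days. Network recordings on four days gave mutual information, summarised by AUC relative to DMSO.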

In experiment [8] the test system is DIO3 (gene 1735). Kind of experiment: CCTE_GLTED_hDIO3: CCTE's human Deiodinase 3 (DIO3) Inhibition Assay, Great Lakes Toxicology and Ecology Division (GLTED) Lab (AID 2284055; active means hit-call score of the fitted dose curve at least 0.9, where 1 is the maximum;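 further: potency is for inhibition seen as loss of released iodide signal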). The essentials: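 Inhibition is read as reduced iodide release, measured spectrophotometrically by the Sandell-Kolthoff cerium/arsenic reaction. Adenovirus-expressed human DIO3 enzyme is exposed to chemical for 3 h, n=3 plates. Iodinated chemicals, nitrite, iron or thiocyanate may interfere.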

Experiment [9] can be described thus: CCTE_Shafer_MEA_acute_AB: CCTE's Alamar Blue Assay for Cytotoxicity in the Neural Acute Assay, Shafer Lab (AID 2284069; active means hit-call score of the fitted dose curve at least 0.9, where 1 is the maximum;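 further: active compounds lower the viability signal compared with DMSO wells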). The essentials: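 Read-out: resazurin fluorescence (ex 544, em 590 nm) after CTB reagent at 1:6 dilution in fresh media. Cells: primary rat cortical neuron networks, DIV 13 or 15, chemically exposed on MEA plates; DMSO as negative control/baseline.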
In general terms: Resazurin is reduced to fluorescent resorufin, in cell work by metabolically active cells.

A short description of experiment [10]: CCTE_Shafer_MEA_acute_LDH: CCTE's Lactate Dehydrogenase Assay for Cytotoxicity in the Neural Acute Assay, Shafer Lab (AID 2284086; active means hit-call score of the fitted dose curve at least 0.9, where 1 is the maximum;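 further: active means LDH release rises above DMSO vehicle level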). The essentials: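 LDH released during 40 min compound exposure of primary rat cortical cultures, quantified by absorbance at 490 nm in collected medium. Fitting direction positive versus DMSO vehicle.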

Where “and” joins values, the source holds several entries; their conditions need not be identical. Identical values can stand only once. Records with an inconclusive call do not appear. Where a structure was tested more than once in an assay, its records may differ in their call. Calls of active or inactive are those of the source. How the source made its calls, unless noted: active means hit-call score of the fitted dose curve at least 0.9, where 1 is the maximum; inactive means score below 0.9.

Consider 34 compounds from PubChem BioAssay (EPA / NIEHS).

As usually defined, the AC50 is the concentration at which the activity in the assay is half-maximal. `Clc1ccc(C(c2ccccc2Cl)C(Cl)(Cl)Cl)cc1` (centres undefined): the AC50 in [1] is 2.76 µM (active); in experiment [3] it was 0.215 µM (active); in experiment [4], 0.708 µM (active); in experiment [5], 2.38 µM (active); in experiment [6], 6.13 µM (active); in experiment [7], 0.0113 µM (active). Further, the result in experiment [2] was inactive.
Take `CCCCCCCCCC[N+](C)(C)CCCCCCCCCC`: the figures for the concentration at half-maximal activity (AC50) in [8], in [9] and in [10] were 3.56 µM (active), 20 µM (active) and 31.3 µM (active), respectively.
Consider `CN(C)CCO`, for which the compound was classed as inactive in [9] and in [10].
Consider `CCSC(=O)N(CC)C1CCCCC1`, for which the result in experiment [9] and in experiment [10] was inactive.
For the compound `CCCCCCCCCc1ccc(O)cc1`, in experiment [8], the AC50 was 17.4 µM (active). For the same compound, the call in experiment [9] and in experiment [10] was inactive.
Turning to `O=C(NC(=O)c1c(F)cccc1F)Nc1cc(Cl)c(OC(F)(F)C(F)F)c(Cl)c1`, the compound was called inactive in experiment [9].
Regarding `O=S(=O)(O)C(F)(F)C(F)(F)C(F)(F)C(F)(F)C(F)(F)C(F)(F)F`, the result in experiment [1], in [2], in experiment [3], in [4], in experiment [5] and in experiment [6] was inactive. Besides, the compound was classed as inactive in [7].
In the case of `c1ccc(-c2ccccc2)cc1`, the outcome in experiment [10] was inactive.
Regarding `Clc1ccc(C(Cl)(Cl)Cl)cc1`, in [8], the AC50 is 73.1 µM (active). Moreover, the result in experiment [9] and in [10] was inactive.
With `C=CC(N)=O`, the call in experiment [1], in experiment [2], in experiment [3], in experiment [4], in [5] and in experiment [9] was inactive. Moreover, the call in [6], in [10] and in experiment [7] was inactive.
Take `ClC(Cl)=C(c1ccc(Cl)cc1)c1ccc(Cl)cc1`: the AC50 in experiment [1] is 3.8 µM (active); in experiment [3], 3.63 µM (active); in experiment [4], 3.83 µM (active); in [5], 5.14 µM (active); in experiment [6], 6.02 µM (active); in [7] it was 2.19 µM (active). The result in [9] and in [10] was inactive.
Take `O=C(N[C@H]1CN2CCC1CC2)c1cc2ccoc2cn1`: the call in experiment [10] was inactive.
Regarding `CCCN(CCC)N=O`, the call in experiment [9] and in experiment [10] was inactive.
Take `ClC1=C(Cl)[C@]2(Cl)[C@@H]3[C@H]4C[C@H]([C@@H]5O[C@H]45)[C@@H]3[C@@]1(Cl)C2(Cl)Cl`: the call in experiment [1], in [2], in [3], in experiment [4], in experiment [5] and in experiment [9] was inactive. In [7], the call was inactive.
Turning to `CC(c1ccc(O)cc1)(c1ccc(O)cc1)c1ccc(O)cc1`, in experiment [9], the compound was classed as inactive.
For `ClC1=C(Cl)[C@]2(Cl)[C@@H]3[C@@H](Cl)[C@H]4O[C@H]4[C@@H]3C1(Cl)C2(Cl)Cl`, the AC50 in experiment [1] is 25.9 µM (active); in experiment [3] it was 27.1 µM (active); in experiment [4] it was 26.1 µM (active); in experiment [5], 22.5 µM (active); in experiment [6], 23.9 µM (active). The outcome in experiment [2], in experiment [9], in experiment [10] and in experiment [7] was inactive.
With `CC#Cc1cc(C)nc(Nc2ccccc2)n1`, in experiment [8], the AC50 is 3.73 µM (active). Besides, the outcome in experiment [9] and in experiment [10] was inactive.
On to `ClC1=C(Cl)[C@]2(Cl)[C@@H]3[C@@H]4C[C@@H]([C@H]5O[C@@H]45)[C@@H]3[C@@]1(Cl)C2(Cl)Cl`, for which the AC50 is 23.9 µM (active) in experiment [1]; 3.38 µM (active) in [2]; 15 µM (active) in experiment [4]; 11.3 µM (active) in experiment [5]; 22.4 µM (active) in [6]; 15 µM (active) in experiment [7]. For the same compound, the outcome in [3], in experiment [9] and in experiment [10] was inactive.
On to `COS(=O)(=O)OC`, for which, in [9], the outcome was inactive.
For the compound `c1cc2ccc3cccc4ccc(c1)c2c34`, the compound was classed as inactive in experiment [1], in experiment [2], in experiment [3], in [4], in experiment [5] and in [6]. Further, the call in experiment [7] was inactive.
On to `CCOP(=S)(OCC)SCSC(C)(C)C`, for which the AC50 is 13.9 µM (active) and 21.9 µM (active) in [1]; 16.2 µM (active) in [2]; 23.4 µM (active) and 17.1 µM (active) in [3]; 23.1 µM (active) and 28.7 µM (active) in experiment [4]; 15.1 µM (active) and 29.5 µM (active) in experiment [5]; 18.7 µM (active) and 82.5 µM (active) in experiment [6]. For the same compound, the AC50 in [7] was 23.4 µM (active) and 21.7 µM (active). The outcome in experiment [2] was inactive.
With `O=S(=O)(O)C(F)(F)C(F)(F)C(F)(F)C(F)(F)F`, the AC50 in experiment [1] is 50 µM (active); in experiment [3], 14.2 µM (active). The compound was called inactive in [1], in [2], in experiment [3], in experiment [4], in experiment [5] and in [7].
In the case of `NS(=O)(=O)C(F)(F)C(F)(F)C(F)(F)C(F)(F)C(F)(F)C(F)(F)C(F)(F)C(F)(F)F`, the half-maximal activity concentration (AC50) was 23.3 µM (active) in experiment [1]; 15 µM (active) in experiment [3]; 4.59 µM (active) in [4]; 27.6 µM (active) and 23.6 µM (active) in experiment [5]; 24 µM (active) in [6]. Besides, the compound was called inactive in [1], in [2], in [3], in experiment [4], in [6] and in [7].
In the case of `O=C(O)C(F)(F)C(F)(F)C(F)(F)C(F)(F)C(F)(F)C(F)(F)C(F)(F)C(F)(F)F`, the compound was classed as inactive in experiment [1], in experiment [2], in [3], in [4], in [5] and in experiment [7].
With `CCC(C)(CC)c1cc(NC(=O)c2c(OC)cccc2OC)on1`, the outcome in experiment [9] and in experiment [10] was inactive.
`CC(C)C(=O)OCC(C)(C)C(OC(=O)C(C)C)C(C)C` (centres undefined): the call in [10] was inactive.
For `O=C(O)C(F)(F)C(F)(F)C(F)(F)C(F)(F)C(F)(F)C(F)(F)C(F)(F)C(F)(F)C(F)(F)F`, in experiment [8], the AC50 was 89.4 µM (active) and 74.2 µM (active).
For the compound `CCC(C)(c1ccc(O)cc1)c1ccc(O)cc1`, the AC50 in experiment [1] was 10 µM (active). In addition, the compound was classed as inactive in experiment [2], in experiment [3], in [4], in experiment [9], in experiment [6] and in [10]. Also, the result in experiment [7] was inactive.
As to `Nc1ccc(-c2ccc(N)cc2)cc1`, the compound was called inactive in experiment [10].
Still for that read-out and setting: in the case of `CCC(C)c1cc([N+](=O)[O-])cc([N+](=O)[O-])c1O` (centres undefined) it was “inactive”.
Take `CO/C=C(/C(=O)OC)c1ccccc1COc1cccc(C(F)(F)F)n1`: the AC50 in experiment [1] was 212 nM (active) and 454 nM (active); in experiment [2] it was 246 nM (active) and 245 nM (active); in experiment [3], 218 nM (active) and 739 nM (active); in [4] it was 245 nM (active) and 751 nM (active); in [5], 122 nM (active) and 665 nM (active); in experiment [6] it was 856 nM (active) and 1.12 µM (active). Besides, the AC50 in [7] is 183 nM (active) and 312 nM (active). Further, the result in [9] and in experiment [10] was inactive.
In the case of `Oc1ccc(C(c2ccc(O)cc2)(C(F)(F)F)C(F)(F)F)cc1`, the AC50 in [1] was 9.95 µM (active); in experiment [8], 136 µM (active); in [5], 10 µM (active) and 13.1 µM (active); in experiment [6], 16 µM (active). In addition, the result in experiment [1], in [2], in [3], in [4], in experiment [9] and in experiment [6] was inactive. Further, in [7], the call was inactive.
`COc1ccc(O)c(C(C)(C)C)c1`: the call in experiment [1], in experiment [2], in experiment [3], in experiment [4], in experiment [5] and in experiment [9] was inactive. Besides, the outcome in experiment [10] and in experiment [7] was inactive.
Turning to `O=C(O)C(F)(F)C(F)(F)C(F)(F)C(F)(F)C(F)(F)F`, the call in experiment [1], in [2], in [3], in experiment [4], in experiment [5] and in [9] was inactive. For the same compound, the result in experiment [10] and in [7] was inactive.
